The list is not random: actives were taken first. Their share in the collection is about 2.6%.
AmpC nodet inh = inhibitors of E. coli AmpC beta-lactamase without detergent; P00811; AmpC nitrocefin hydrolysis, absorbance 480 nm, no detergent; Potency, µM (highest dose often 28.7 µM); actives 1.8% (n = 71,000)
Target sequence (P00811 whole entry, looked up): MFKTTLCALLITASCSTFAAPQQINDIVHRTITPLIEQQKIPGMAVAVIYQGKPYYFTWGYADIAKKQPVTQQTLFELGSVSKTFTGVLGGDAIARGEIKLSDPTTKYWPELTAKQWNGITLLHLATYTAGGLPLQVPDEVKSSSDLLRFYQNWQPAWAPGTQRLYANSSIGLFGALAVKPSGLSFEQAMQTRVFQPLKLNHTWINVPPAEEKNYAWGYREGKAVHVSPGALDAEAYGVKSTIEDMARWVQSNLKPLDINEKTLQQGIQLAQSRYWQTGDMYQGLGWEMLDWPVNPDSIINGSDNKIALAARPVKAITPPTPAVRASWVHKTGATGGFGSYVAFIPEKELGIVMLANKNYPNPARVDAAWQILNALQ
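AmpC in 20 mM phosphate buffer pH 7.0 was preincubated 15 min at room temperature with compounds. Nitrocefin (800 uM stock) was then added and hydrolysis followed at 480 nm every 20 s for 4 min.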
SmPrx2 inh = inhibitors of Schistosoma mansoni peroxiredoxin 2; S. mansoni Prx2 activity coupled to TGR/GSH (TGR is thioredoxin glutathione reductase), NADPH fluorescence loss, qHTS; Potency, µM; actives 0.07% (n = 65,000)
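Prx2 inhibition was measured as reduced NADPH consumption when electrons flowed from NADPH through TGR and glutathione to Prx2 and H2O2. Plates were read kinetically over 8 min; enzyme reagents were held at 4 deg C during dispensing.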
LT uptake inh = anthrax lethal toxin internalization inhibition; Cells, anthrax lethal toxin internalization, FRET ratio (460/530); Potency, µM (series often up to 40 µM), usual class: inhibitors; actives 0.67% (n = 70,000); AID 912; also: nearly all actives have a fitted effect of over 50% in size
AmpC inh det = AmpC beta-lactamase inhibition, detergent assay; P00811; purified AmpC, nitrocefin hydrolysis with detergent; actives 0.09% (n = 71,000); Potency, µM (titrated, usually from 28.7 µM); active = well fitted curve in the direction sought with a large enough effect; inconclusive = small, poorly fitted or top-dose-only effect
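E. coli AmpC (5.3 nM) in 20 mM phosphate pH 7.0 with 0.01% Triton X-100, preincubated 15 min RT with compound; nitrocefin (2 uL of 800 uM stock) hydrolysis followed by 480 nm absorbance every 20 s over 4 min.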
Of the large screens only hits and unclear results are named; the others gave an inactive call; [ ] = dose if it differs, or a comment. Unless noted, calls follow the shape of the full dose curve.

COc1ccccc1NC(=O)C1CCCN1C(=O)NCc1ccccc1 (stereo not drawn)	none
O=C(Nc1ccc2nc(C3CC3)n(Cc3ccc(F)cc3)c(=O)c2c1)c1ccco1	none
CC1(C(=O)NCc2cccnc2)CCC(=O)N1CCc1ccccc1 (stereo not drawn)	AmpC nodet inh 4µM[single pt active]
COc1ccccc1N1CCN(Cc2cc(Br)c(O)c3ncccc23)CC1	AmpC nodet inh 2.5µM[single pt active], LT uptake inh inconclusive
CC(C)CC(NC(=O)C(CC(C)C)NC(=O)OC(C)(C)C)C(=O)O (stereo not drawn)	none
COc1ccc2ccccc2c1C1CC(=O)N2CN(C)CSC2=C1C#N (stereo not drawn)	none
COc1cccc(-c2cc(C(=O)N3CCc4ccccc4C3)no2)c1	LT uptake inh inconclusive
OCC1CO1 (stereo not drawn)	none (no result: SmPrx2 inh)
CCCC(C)C(=O)Nc1cccc(NC(C)=O)c1 (stereo not drawn)	none (no result: SmPrx2 inh)
OCC12COC(c3ccccc3)N1C(c1ccccc1)OC2 (stereo not drawn)	none
Nc1nnc(COc2ccc(Br)cc2Br)s1	none
O=C(c1csnn1)N1CCC[C@@]2(CCN(c3ncccn3)C2)C1	none
Cc1ccc2c(c1)NC(=O)C(CC(=O)NCCN(C)C)O2 (stereo not drawn)	AmpC nodet inh 3.16µM[single pt active]
O=C(Cn1c(=O)oc2cc(S(=O)(=O)N3CCCCCC3)ccc21)NC1CCCCCCC1	AmpC nodet inh 3.98µM[single pt active]
Cc1c(Cl)cccc1NC(=O)CN1C(=O)CSc2ncccc21	AmpC nodet inh 3.2µM[single pt active], LT uptake inh inconclusive
CCN1CCN(CCNC(=O)C2CCN(Cc3nc(-c4ccc(Cl)cc4)oc3C)CC2)CC1	AmpC nodet inh 3.98µM[single pt active], LT uptake inh inconclusive
N#Cc1ccccc1Sc1ccccc1C(=O)OCC(=O)N1CCN(C(=O)c2ccco2)CC1	LT uptake inh inconclusive
CC(CCc1ccco1)NC(=O)Cn1ncc2c(=O)oc3ccccc3c21 (stereo not drawn)	AmpC nodet inh 4µM[single pt active]
CC1=C(C(=O)NC2CCCCC2C)C2(CCC(C)CC2)OC1=O (stereo not drawn)	none
O=C(C1CC(c2ccc(F)cc2)=NO1)N1CCc2ccccc2C1 (stereo not drawn)	AmpC nodet inh 4µM[single pt active], LT uptake inh inconclusive
Cc1ccc(Cn2ccc(NC(=O)c3cc(-c4ccc5c(c4)OCO5)on3)n2)cc1	AmpC nodet inh 10µM
COc1ccc(CCNC(=O)C2(C)CCC(=O)N2CCC(C)C)cc1OC (stereo not drawn)	AmpC nodet inh 3.98µM[single pt active]
Cc1ccc(Cn2ccc(NC(=O)c3cc(-c4ccc(F)cc4)on3)n2)cc1	AmpC nodet inh 7.94µM
O=S(=O)(c1ccccc1)N1CCC2(CCCN(c3ccccc3)C2)CC1	LT uptake inh inconclusive
Cc1ccc(N2CC(C(=O)N3CCc4ccccc4C3)CC2=O)cc1 (stereo not drawn)	none
COc1ccc(NC(=O)Nc2nnc(N3CCCCC3C)s2)cc1OC (stereo not drawn)	AmpC nodet inh 4µM[single pt active] (no result: SmPrx2 inh)
COc1cccc(-c2ccc3ncnc(NCc4cccs4)c3c2)c1	AmpC nodet inh 6.31µM, LT uptake inh 12.6µM, AmpC inh det 10µM
Cc1ccc2c(c1)NC(=O)C(CC(=O)O)O2 (stereo not drawn)	none
CC(C)OCCCNC(=O)Cn1ncc2c(=O)oc3ccccc3c21	none
COc1cccc(C2c3c(oc4ccccc4c3=O)C(=O)N2CCCN2CCOCC2)c1 (stereo not drawn)	AmpC nodet inh 3.98µM[single pt active]
Cc1cccc(C)c1OCC(=O)Nc1cccc(NC(=O)c2ccco2)c1	none (no result: LT uptake inh)
O=S(=O)(c1ccccc1)N1CCC[C@@]2(CCN(c3ccccc3)C2)C1	LT uptake inh inconclusive
CN(C)c1ccnc(SCc2ccccc2Cl)c1C#N	LT uptake inh 7.94µM
CCc1ncc(C(O)c2cccc(OC)c2OC)n1C (stereo not drawn)	none
COCCCNC(=O)c1cc2c(=O)n(C)c3ccccc3c2n1C	AmpC nodet inh 3.98µM[single pt active]
C=CC1=C(C(=O)O)N2C(=O)[C@@H](NC(=O)/C(=N\OCC(=O)O)c3csc(N)n3)[C@@H]2SC1	AmpC nodet inh 0.316µM, AmpC inh det 0.2µM
CC1(C)Cc2c(sc3nc(SCC(=O)N4CCOCC4)nc(N)c23)CO1	LT uptake inh 7.9µM
CC(C)NC[C@H](O)c1ccc(N)c(C#N)c1	LT uptake inh inconclusive
O=C1C(=O)N(CCCn2ccnc2)C(c2cccnc2)/C1=C(/O)c1ccc(Cl)cc1 (stereo not drawn)	none
O=C(O)[C@H](Cc1cnc[nH]1)N1C(=O)c2ccccc2C1=O	none
CCCCN(CC)CCNC(=O)c1cc2c(C)nc3ccccc3c2o1	LT uptake inh 12.6µM
CCOC(=O)c1cc(-c2ccccc2)n(CC(=O)O)c1C	none
CC(=O)c1ccc(OCC(O)CN2C(C)CCCC2C)cc1 (stereo not drawn)	AmpC nodet inh 3.98µM[single pt active]
CC(=O)NCc1ccc(-c2csc(N)n2)s1	LT uptake inh 10µM
Cc1cc(C)n2nc(S(=O)(=O)NCCc3ccccc3)nc2n1	AmpC nodet inh 4µM[single pt active]
CN(C(=O)c1ccc2c(=O)n3c(nc2c1)CCCCC3)c1ccccc1	none
Cc1cccc2cc(C#N)c(NCCCn3ccnc3)nc12	LT uptake inh inconclusive
NC(=O)c1cc(Cl)cn(-c2ccccc2)c1=O	AmpC nodet inh 3.16µM[single pt active]
CCn1c(=O)c(C(=O)NCc2ccc(OC)cc2)c(O)c2ccccc21	none
Cc1cc(N2CCN(S(=O)(=O)c3ccc(Cl)cc3)CC2)c2ccccc2n1	LT uptake inh 10µM (no result: SmPrx2 inh)
CCCC/C=C/C(NC(=O)c1ccc(C(F)(F)F)cc1)c1ccccc1 (stereo not drawn)	AmpC nodet inh 16µM[single pt active]
O=C(COC(=O)c1cc(-c2ccco2)nc2ccccc12)NCc1ccc2c(c1)OCO2	AmpC nodet inh 12.6µM, LT uptake inh inconclusive
COC(=O)c1cc(NC2c3ccccc3C(=O)N2c2cccnc2)cc(C(=O)OC)c1 (stereo not drawn)	AmpC nodet inh 4µM[single pt active]
COc1ccc(Cl)cc1NC(=O)CSc1nnc(COc2ccccc2)n1N	none
CCOC(=O)N1CCN(c2c(NC3CCN(Cc4ccccc4)CC3)c(=O)c2=O)CC1	AmpC nodet inh 3.98µM[single pt active]
OCCN1CCN(c2ncnc3c2sc2nc(N4CCOCC4)c4c(c23)CCC4)CC1	LT uptake inh 10µM
Cc1cc(N2CCN(C)CC2)nc2ccc(NC(=O)c3ccc(Br)o3)cc12	LT uptake inh 13µM
CC(C)(C)NCCCCOc1ccc(F)cc1	none (no result: SmPrx2 inh)
O=C(C1CCCN1S(=O)(=O)c1cccc2cccnc12)N1CCc2ccccc21 (stereo not drawn)	none
O=C(Cc1ccccc1)Nc1ccc2oc(-c3ccncc3)nc2c1	none
NC(=O)c1ccsc1NC(=O)COC(=O)c1ccccc1NCc1ccco1	AmpC nodet inh 5.01µM, LT uptake inh inconclusive
CCOC(=O)c1cc(-c2ccc(F)cc2)n(CC(=O)Nc2nccs2)c1C	AmpC nodet inh 3.2µM[single pt active], LT uptake inh 10µM
Cc1ccc2nc(NC3=NCN(Cc4ccco4)CN3)nc(C)c2c1	none
O=C(O)c1cccc(Nc2ncnc3ccccc23)c1	none
